Screening results (PubChem BioAssay)
Vc quorum ag-1: inducers of Vibrio cholerae quorum light production without autoinducers, primary screen, BH1578 luxS cqsA deficient, single point; V. cholerae BH1578 lux reporter, luminescence, 6 h; activation, % at 18.7 µM; 0.16% of 350,000 active; in the data active = activation mostly above about 9.7%, no sharp cut-off; inconclusive = no clear call, values can overlap the other calls; inactive = mostly below about 3.7%
PfHsp40 yeast: rescue of yeast from PfHsp40 toxicity, primary screen, S. cerevisiae, ATP luminescence. S. cerevisiae expressing PfHsp40, growth rescue. growth rescue, % at 12.5 µM. 0.68% of 340,000 active. AID 504582, 2011; in the data active = growth rescue above about 28%, passing the limit was not always enough; inconclusive = no clear call, values can overlap the other calls;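 also: yeast W303a lacking pdr1 and pdr3 grown in galactose medium; growth measured after three days at 30 °C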
Sa ugtP lethal: growth inhibition of ugtP-null S. aureus, primary screen, RN4220 ugtP deletion, OD600; growth inhibition, % (no concentration beside the values); 16 h; AID 1259309, 2017; 0.54% of 330,000 active; in the data active = growth inhibition above about 68%;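 also: plate controls were untreated wells for no effect and antibiotic for full effect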
Mtb bLac sens: beta-lactam sensitization of Mtb H37Rv, H37Rv; M. tuberculosis H37Rv growth with meropenem, percent inhibition; inhibition, % at 25 µM; 0.27% of 330,000 active;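 also: growth measured after seven days incubation then overnight dye step; 0% = bacteria only wells and 100% = bacteria with antibiotic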
RN4220 kill: growth inhibition of S. aureus RN4220, primary screen, OD600; AID 1259311, 2017; 16 h; 0.33% of 330,000 active; inhibition, % (concentration not given with the values); in the data active = inhibition above about 85%;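 also: plate controls were untreated cells for no effect and reference antibiotic for full effect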
Vc quorum ag-2: V. cholerae lux activation without autoinducers – BH1578 luxS cqsA deficient, cherry-pick, plate reader, dose response; shares compounds with Vc quorum ag-1; V. cholerae BH1578 lux reporter, luminescence, 6 h; activation, % at 50 µM; 620 tested, under 10 active; AID 602243, 2012
HeLa 24h tox: HeLa cell cytotoxicity, dose response, cytotoxicity control, 24 h, dry powder | activity change, negative = cytotoxicity, % at 35 µM | HeLa viability, CellTiter-Glo ATP luminescence | 25 tested, under 10 active | shares compounds with Vc quorum ag-1;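 active = signal drop with fitted half-maximal concentration at or below twice the highest valid dose; inconclusive = flat curve with 30 to 70% loss, or poor fit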
* = called active by the depositor. This is a sample that favours compounds with a hit; in the whole collection about 1.2% have one here. Unless noted, no rule for the calls is given here.

How did COC(=O)C1CC1C(NC(=O)C1CC1C(NC(=O)OCc1ccccc1)c1ccccc1)c1ccccc1 (stereo unspecified) do in these assays?
Sa ugtP lethal: 5.5; RN4220 kill: 3.4

Results for COc1ccc(NC(=O)COC(=O)c2ccc([N+](=O)[O-])o2)cc1Cl ?
Vc quorum ag-1: -0.3; PfHsp40 yeast: -0.6; Sa ugtP lethal: 14.0; Mtb bLac sens: 61.4; RN4220 kill: 12.3

How did CCOc1ccc(/C(O)=C2/C(=O)C(=O)N(CCOCCO)C2c2ccccn2)cc1 (stereo unspecified) do in these assays?
Vc quorum ag-1: 14.3; PfHsp40 yeast: 0.5; Sa ugtP lethal: -0.9; Mtb bLac sens: 12.5; RN4220 kill: 0.2; Vc quorum ag-2: 0.2

What do the screens show for `Cc1cc(=O)oc2ccc(OCc3ccccc3)cc12`?
PfHsp40 yeast: 11.5; Sa ugtP lethal: -0.7; Mtb bLac sens: 0.8; RN4220 kill: 12.7; Vc quorum ag-2: inactive

What do the screens show for `OCCOCCn1c(C2CCCN2c2nc(-c3ccc(F)cc3)cs2)nc2cc(C(F)(F)F)ccc21` (stereo unspecified)?
Vc quorum ag-1: -0.3; PfHsp40 yeast: inconclusive; Sa ugtP lethal: -4.7; Mtb bLac sens: -7.3; RN4220 kill: -5.4

How did CCOc1ccc2cc(C#N)c(SCC(=O)N3CCC(C)CC3)nc2c1 do in these assays?
Vc quorum ag-1: 14.3; PfHsp40 yeast: 0.5; Sa ugtP lethal: -20.5; Mtb bLac sens: 2.9; RN4220 kill: 5.0; Vc quorum ag-2: 4.5

How did Nc1nc(SCc2nc3sc4c(c3c(=O)[nH]2)CCCC4)n[nH]1 do in these assays?
Vc quorum ag-1: 30.8*; PfHsp40 yeast: 0.1; Sa ugtP lethal: 2.5; Mtb bLac sens: 2.8; RN4220 kill: 5.0; Vc quorum ag-2: 0.9

What do the screens show for `CC(C)CC(CN1C(N)=NCC1C)NC(=O)CC12CC3CC(CC(C3)C1)C2` (stereo unspecified)?
Sa ugtP lethal: 3.3; RN4220 kill: 3.3

What do the screens show for `CCn1ncc(C=NNS(=O)(=O)c2ccc(Cl)cc2)c1C`?
Sa ugtP lethal: 2.7; RN4220 kill: 2.4

Results for O=C(O)c1cc(CN2CCOCC2)oc1-c1ccccc1 ?
Vc quorum ag-1: 16.7*; PfHsp40 yeast: -0.9; Sa ugtP lethal: 3.0; Mtb bLac sens: -9.6; RN4220 kill: 3.0; Vc quorum ag-2: 0.8

What do the screens show for `Cc1ccc(Oc2ccc(S(=O)(=O)N3CCOCC3)cc2C(N)=O)c(-n2nc3ccccc3n2)c1`?
Vc quorum ag-1: 25.0*; PfHsp40 yeast: 0.6; Sa ugtP lethal: -8.1; Mtb bLac sens: -5.7; RN4220 kill: -7.9; Vc quorum ag-2: 0.9

Results for Cc1ccc(S(=O)(=O)N(C)c2nonc2C)cc1 ?
Vc quorum ag-1: 12.5; PfHsp40 yeast: -0.1; Sa ugtP lethal: -8.1; Mtb bLac sens: -12.6; RN4220 kill: 7.7; Vc quorum ag-2: -0.1

How did COc1ccccc1C(=O)ON=C(c1ccccc1)c1ccncc1 do in these assays?
Sa ugtP lethal: 0.3; RN4220 kill: 4.4

Results for Cc1csc(NC(=O)Cc2nn(C)c(=O)c3ccccc23)n1 ?
Vc quorum ag-1: 25.0*; PfHsp40 yeast: -0.3; Sa ugtP lethal: -2.8; Mtb bLac sens: -12.0; RN4220 kill: -4.0; Vc quorum ag-2: 0.0

What do the screens show for `O=C1CCCCC=CCC(CC(=O)N(CCO)Cc2ccccc2)C(=O)NC(c2ccccc2)CO1` (stereo unspecified)?
Sa ugtP lethal: -0.7; RN4220 kill: 6.5

How did CC(=O)c1ccc2c(c1)C1C=CCC1C(c1cc3c(cc1Br)OCO3)N2 (stereo unspecified) do in these assays?
Vc quorum ag-1: inactive; PfHsp40 yeast: -0.9; Mtb bLac sens: 44.5

Results for CCC1=C(OC(=O)N(CC)CC)N2C(=O)OC(=NCCc3c[nH]c4ccccc34)[C@]2(Cc2ccccc2)C2C1=CCC1C(=O)N(C)C(=O)C12 (stereo partly specified) ?
Sa ugtP lethal: -2.7; RN4220 kill: 2.1

What do the screens show for `CCCN=C1NC(=Cc2ccco2)C(=O)N1c1ccccc1`?
Sa ugtP lethal: -0.1; RN4220 kill: 1.7

Results for O=C(O)CN1CCN(Cc2ccc(F)cc2Cl)C1=O ?
Vc quorum ag-1: 12.5; PfHsp40 yeast: 0.1; Sa ugtP lethal: 9.0; Mtb bLac sens: 4.2; RN4220 kill: 3.2; Vc quorum ag-2: -0.1

What do the screens show for `CCN(CC)Cc1cc(C(=O)O)c(-c2ccccc2)o1`?
Vc quorum ag-1: -5.5; PfHsp40 yeast: -0.2; Sa ugtP lethal: 9.0; Mtb bLac sens: -9.7; RN4220 kill: 3.1

Results for COc1ccc(N2CCN(C(=O)COc3ccc4ccccc4c3)CC2)cc1 ?
Vc quorum ag-1: 12.5; PfHsp40 yeast: -0.4; Sa ugtP lethal: -9.9; Mtb bLac sens: 5.8; RN4220 kill: -17.4; Vc quorum ag-2: -0.1

Results for COc1ccc2nc(N3CCC(O)CC3)c(C#N)cc2c1 ?
PfHsp40 yeast: -0.2; Sa ugtP lethal: 9.9; Mtb bLac sens: -1.4; RN4220 kill: 0.7

Results for CCOc1ccc(Nc2ccc3nonc3c2[N+](=O)[O-])cc1 ?
Vc quorum ag-1: active; PfHsp40 yeast: -1.5; Sa ugtP lethal: 5.1; Mtb bLac sens: 56.5; RN4220 kill: 13.8; Vc quorum ag-2: inactive; HeLa 24h tox: 17.4

How did COCCCn1c(=S)[nH]c2ccc(N3CCOCC3)cc2c1=O do in these assays?
Vc quorum ag-1: 12.5; PfHsp40 yeast: 0.8; Sa ugtP lethal: -2.1; Mtb bLac sens: -22.1; RN4220 kill: 5.5; Vc quorum ag-2: 0.1

What do the screens show for `CCCS(=O)(=O)N1CCCC(C(=O)NCCCN(C)Cc2ccccc2)C1` (stereo unspecified)?
Vc quorum ag-1: 16.7*; PfHsp40 yeast: -1.7; Sa ugtP lethal: -5.4; Mtb bLac sens: -3.4; RN4220 kill: -15.5; Vc quorum ag-2: -0.1

What do the screens show for `COC(=O)C1=CC(C(=O)OC)C2C3=C(C(=O)[C@@]2(C)NC(=O)c2ccccc2)C(c2ccccc2)n2c(=O)n(-c4ccccc4)c(=O)n2C3C1` (stereo partly specified)?
Sa ugtP lethal: 2.6; RN4220 kill: 8.0

How did COC(=O)c1ccc(COc2ccccc2C=C(C#N)C(=O)NC(C)C)cc1 do in these assays?
Sa ugtP lethal: 2.7; RN4220 kill: 6.5

How did COc1ccc(C2CC(=O)C=C(c3ccccc3OC)C2)cc1OC (stereo unspecified) do in these assays?
Sa ugtP lethal: 5.0; RN4220 kill: 9.0
